As usually defined, the AC50 is the concentration at which the activity in the assay is half-maximal.

SMILES strings stand for the structures. Active and inactive are the calls of the source. The calls were made as follows: active = hit-call score of the fitted dose curve at least 0.9, where 1 is the maximum; inactive = score below 0.9.

Consider 40 molecules from PubChem BioAssay (EPA / NIEHS).

Read-out in the assay: Bcl-2 (BAD) gene, BAD (gene 572)
Briefly: LTEA_HepaRG_BAD: Life Technologies and Expression Analysis (LTEA) Assay for Bcl-2 (BAD) gene using HepaRG (AID 2283469). To be noted: mRNA level, 48 h; actives raise or lower the signal. The protocol:
LTEA_HepaRG is a cell based, multiplexed-readout assay that uses HepaRG, a human liver cell line, with measurements taken at 48 hours after chemical dosing on a 96-well plate.LTEA_HepaRG_BAD is one of 102 assay component(s) measured in the LTEA HepaRG cell culture assay. It is a marker of Cell proliferation, survival, death.Data from the assay component LTEA_HepaRG_BAD was analyzed into 1 endpoint. This assay endpoint, LTEA_HepaRG_BAD, was analyzed with bidirectional fitting relative to DMSO as the negative control and baseline of activity. Using a type of inducible reporter, measures of mRNA induction for gain or loss-of-signal activity can be used to understand regulation of transcription factor activity. To generalize the intended target to other relatable targets, this assay endpoint is annotated to the cell cycle intended target family, where the subfamily is Cell proliferation, survival, death.
A total of 1060 chemcials from the ToxCast library were tested in eight-point concentration-response experiments. Cell culture and cytotoxicity assays were conducted at Thermo Fisher Scientific's Custom Services facility (Madison, WI). A single lot of human HepaRG cells (Thermo Fisher Scientific, Frederick, MD) was used for the cell culture experiments. 96-well format collagen type I coated plates of human HepaRG cells were prepared using established methods. Briefly, cryopreserved HepaRG cells were thawed, plated at a density of approximately 100,000 cells/well in HepaRG Thaw, Plate, and General Purpose media (HPRG770, Thermo Fisher Scientific), and incubated for 48 hours. 0.5% DMSO was selected as vehicle control to balance the requisite need of DMSO in HepaRG cultures to maintain differentiation (for example, baseline metabolism, proportions of hepatocytes vs. cholangiocytes), while enabling further hepatic receptor pathway activation (for example, PXR and CAR) in response to chemical exposure. 48 hours after plating, the culture medium was replaced with HepaRG Serum-Free Incudtion Media. Cells were exposed to each test chemical in duplicate and maintained in CO2 incubators for another 48 hours. Chemical plates were thawed to room temperature and 200x concentrations of treatment groups were prepared. 8-point conentration-reponse curves were made with the highest exposure at 100 uM, followed by half-log dilutions, all in 0.5% DMSO. Each test plate contained variouse controls, induction positive controls (1mM phenobarbital), cytotoxicity positive controls ([…] aflatoxin B1), vehicle controls (0.5% DMSO), and total lysis controls (0.5% DMSO). Cell morphology images were taken using an Essen IncuCyte FLR automated microscope, with six 96-well plates imaged in about 24 minutes. Images were captured and exported and JPEG files. Spent culture media was transfered to black-well plates for the LDH assay, and remaining media was sorted at -80 C for later use. Cells were treated with RLT buffer and frozen until shipped for gene expression analysis. Total RNA was isolated from the cell suspension in 75 uL of Buffer RLT (Qiagen, Germantown, MD 20874) by Quintiles/Expression Analysis (Durham, NC) using a custom isolation procedure. Total RNA from each plate well was transferred to a preamplification plate. Fluidigm's 96.96 Dynamic ArrayTM (Fluidigm, Amsterdam, the Netherlands) technology was used for gene expression analyses by quantitative reverse transcription polymerase chain reaction (qRT-PCR, performed by Quintiles/Expression Analysis, Durham, NC)89. Standard TaqManTM Assays (Applied Biosystems/ThermoFisher Scientific, Foster City, CA) were used to assess the expression of 93 genes selected based on their selectivity and sensitivity to important hepatic receptors known to be modulated by environmental chemicals; importance in human hepatocyte functionality; and hepatotoxicity. […]
Take `COc1cc(C=O)cc2c1[C@H](COC(N)=O)[C@]1(OC(C)=O)ON2C[C@H]2[C@@H]1N2C(C)=O`: the AC50 was 89.3 µM (active).

`Cc1cc(N=Nc2ccccc2C)ccc1N`: the result was inactive.

`[Cl-].[Cl-].[Hg+2]`: the result was inactive.

For the molecule `CCCCCCCCOC(=O)c1ccc(C(=O)OCCCCCCCC)c(C(=O)OCCCCCCCC)c1`, the molecule was called inactive.

As to `CCCCC(CC)COC(=O)c1ccc(C(=O)OCC(CC)CCCC)c(C(=O)OCC(CC)CCCC)c1` (stereo not given), the molecule was classed as inactive.

For the molecule `O=[N+]([O-])c1ccc(Oc2ccc(Cl)cc2Cl)cc1`, the molecule was classed as inactive.

Consider `COC(=O)c1ccccc1N`, for which the molecule was classed as inactive.

For the molecule `Cc1ccc(N=C=O)cc1N=C=O`, the outcome was inactive.

Consider `O=Cc1ccco1`, for which the outcome was inactive.

As to `O=P(OCCCl)(OCCCl)OCCCl`, the result was inactive.

Consider `CC(O)CCO` (stereo not given), for which the molecule was called inactive.

`Cc1cccc(N)c1N`: the outcome was inactive.

In the case of `CC(C)(OOC(C)(C)c1ccccc1)c1ccccc1`, the call was inactive.

Consider `Clc1ccccc1Cl`, for which the molecule was called inactive.

Regarding `CCC[CH2][Sn]([Cl])([CH2]CCC)[CH2]CCC`, the call was inactive.

With `CCCCCCCCn1sccc1=O`, the result was inactive.

With `ClCCOCCCl`, the call was inactive.

Consider `ClC1=C(Cl)C2(Cl)C3C(Cl)C=CC3C1(Cl)C2(Cl)Cl` (stereo not given), for which the call was inactive.

On to `N#CC(Br)(Br)C(N)=O`, for which the call was inactive.

`CCC(C)c1ccc(O)cc1` (stereo not given): the result was inactive.

On to `Clc1ccc(C(c2ccc(Cl)cc2)C(Cl)(Cl)Cl)cc1`, for which the result was inactive.

`Oc1ccccc1Cl`: the molecule was called inactive.

Turning to `O=C(O)C1C2CCC(O2)C1C(=O)O` (stereo not given), the call was inactive.

With `CCC12COCN1COC2`, the molecule was classed as inactive.

As to `c1ccc(C2CO2)cc1` (stereo not given), the call was inactive.

Turning to `Clc1ccc(Cl)c(Cl)c1`, the molecule was called inactive.

In the case of `CC(C)(C)C(O)(CCc1ccc(Cl)cc1)Cn1cncn1` (stereo not given), the outcome was inactive.

Take `CNC(=O)Oc1cccc2c1OC(C)(C)C2`: the molecule was called inactive.

For `Nc1ccc(Oc2ccc(N)cc2)cc1`, the result was inactive.

As to `CC(C)(O)c1cnn2c(-c3ccc(F)c(-c4c(F)cccc4C#N)c3)cnc2n1`, the result was inactive.

Turning to `CC(C)COC(=O)c1ccccc1C(=O)OCC(C)C`, the molecule was classed as inactive.

As for `CN(C)C(=O)Nc1ccc(Cl)cc1`, the outcome was inactive.

With `CCN(CC)CCO`, the result was inactive.

As to `CC(C)(C)OOC(C)(C)CCC(C)(C)OOC(C)(C)C`, the outcome was inactive.

For `Nc1ccc(N=Nc2ccccc2)cc1`, the molecule was called inactive.

In the case of `Oc1ccc2ccc3cccc4ccc1c2c34`, the result was inactive.

For `C1=Cc2cccc3cccc1c23`, the molecule was called inactive.

On to `CO[C@@H]1[C@H](OC(=O)NC(=O)CCl)CC[C@]2(CO2)[C@H]1[C@@]1(C)O[C@@H]1CC=C(C)C`, for which the call was inactive.

Turning to `Cn1cc(-c2ccccc2)c(=O)c(-c2cccc(C(F)(F)F)c2)c1`, the molecule was called inactive.

Take `C[C@]12C=CC3=C4CCC(=O)C=C4CC[C@H]3[C@@H]1CC[C@@H]2O`: the outcome was inactive.
